Compound activity deposited in PubChem by National Center for Advancing Translational Sciences (NCATS).
Rows were chosen to be rich in hits. Some 10% of all compounds tested hit in one or more screens of this group.
MCF10A rereplic = DNA re-replication induction in MCF 10a cells; MCF 10A DNA re-replication, Hoechst nuclear intensity, 48 h; Potency, µM (top dose mostly 46.1 µM), without a hit: at the top dose activity, positive = re-replication, hits mostly activators; hit rate 2.9% among 350,000; AID 624296; note: % of control where 0% means no effect; nearly all actives have a fitted effect of over 50% in size
VP16 counter = counter-screen for ROR gamma inhibitors: Gal4-VP16 reporter. Potency, µM (top dose mostly 53.6 µM), inactives show at the top dose activity, negative = inhibition, usual class: inhibitors. hit rate 3.5% among 310,000. AID 2546. Drosophila S2 Gal4-VP16 UAS-luciferase, luminescence, 20 h;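 note: Gal4-VP16 expression switched on by copper sulfate through the metallothionein promoter; % is set by controls: 0 for no effect and ±100 for the full control effect; nearly all actives have a fitted effect of over 50% in size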
ELG1 repair inh = blocks ELG1-dependent DNA repair in HEK293T cells; HEK293T ELG1-luciferase reporter, luminescence, 16 h; DNA damage induced by 5-fluorouridine; hit rate 2.3% among 330,000; Potency, µM (top dose mostly 46.1 µM), for the others: at the top dose activity change, negative = inhibition, actives largely listed as inhibitors; note: % is set by controls: 0 for no effect and ±100 for the full control effect; nearly all actives have a fitted effect of over 55% in size
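Luminescence from the luciferase reporter, measured 30 min after ONE-Glo reagent at room temperature, was the read-out. Beforehand, 2,000 cells per well were exposed for 16 hr at 37 °C to 5-fluorouridine together with compound or vehicle.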
RORgamma inh = inhibitors of mouse ROR gamma transcriptional activity | P51450 | Drosophila S2 Gal4-RORgamma UAS-luciferase reporter, 20 h | Potency, µM (highest dose often 53.6 µM), for the others: at the highest dose activity change, negative = inhibition, hits mostly inhibitors | hit rate 5.4% among 310,000; note: % is set by controls: 0 for no effect and ±100 for the full control effect; nearly all actives have a fitted effect of over 60% in size
Target sequence (P51450 whole entry, looked up, the tested form may be a part): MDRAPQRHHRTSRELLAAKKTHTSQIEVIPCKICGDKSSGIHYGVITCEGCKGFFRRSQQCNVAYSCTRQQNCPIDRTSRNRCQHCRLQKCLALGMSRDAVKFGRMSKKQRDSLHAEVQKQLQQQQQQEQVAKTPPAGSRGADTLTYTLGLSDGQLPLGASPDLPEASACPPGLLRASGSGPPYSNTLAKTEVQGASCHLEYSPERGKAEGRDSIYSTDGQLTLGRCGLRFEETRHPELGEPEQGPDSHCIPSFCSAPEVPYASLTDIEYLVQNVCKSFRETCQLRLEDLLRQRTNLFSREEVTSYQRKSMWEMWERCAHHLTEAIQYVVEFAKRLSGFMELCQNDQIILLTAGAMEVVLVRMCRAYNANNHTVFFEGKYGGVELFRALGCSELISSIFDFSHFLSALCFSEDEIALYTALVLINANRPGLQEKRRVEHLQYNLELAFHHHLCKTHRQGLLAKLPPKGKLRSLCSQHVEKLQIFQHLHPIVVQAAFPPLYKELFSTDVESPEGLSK
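Stable Schneider cell line, Gal4 DNA-binding domain fused to ROR gamma, UAS-luciferase. Cmpd 1 hr RT → CuSO4 700 uM final → 20 hr RT → luciferase reagent 10 min → luminescence.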
SW480 rereplic = inducers of DNA re-replication in SW480 colon cancer cells; SW480 DNA re-replication, Hoechst DNA content imaging, 48 h; Potency, µM (titrated, usually from 46.1 µM), for inactives: at the highest dose re-replication activation, most hits filed as activators; hit rate 1.8% among 340,000; AID 624297; note: % of control where 0% means no effect; nearly all actives have a fitted effect of over 55% in size
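Cells (250 per well) received 23 nL compound or DMSO by pin tool and were kept 48 hr at 37 C, 5% CO2. Nuclei were then stained with Hoechst for 40 min and scanned for DNA content.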
* = called active by the depositor; ? = inconclusive; nt = not tested or not shown; [ ] = another dose, or the depositor's remark. Calls come from the whole dose curve; as a rule, active = well fitted curve in the direction sought with a large enough effect; inconclusive = small, poorly fitted or top-dose-only effect, or another doubt; inactive = no such curve, though single readings can be large; an effect the other way counts as inactive or inconclusive. Potency is the fitted concentration of half-maximal effect.

SMILES	MCF10A rereplic	VP16 counter	ELG1 repair inh	RORgamma inh	SW480 rereplic
Cc1ncc2n1-c1ccc(Cl)cc1C(c1ccccc1F)=NC2O (configuration not stated)	nt	7%	nt	-44%	nt
N#CC(C#N)=C(C#N)c1ccc(Nc2ccccc2)cc1	?	14µM*	-13%	?	?
COc1ccc(-n2nc(C(=O)NCC(=O)N3CCC4(CC3)OCCO4)c3ccccc3c2=O)cc1OC	-3%	?	?	16µM*	-4%
CC(C)(C)n1ncc2c(=O)n(Cc3cccc(Cn4cnc5c(cnn5C(C)(C)C)c4=O)c3F)cnc21	-12%	nt	8.2µM*	nt	3%[9.22 µM]
Cc1ccc(/C=C2\C(=O)NC(=S)N(c3cccc(F)c3)C2=O)o1	9%	-19%	8%	11µM*	6%
COc1ccc(NC(c2ccccc2F)P(=O)(Oc2ccccc2)Oc2ccccc2)cc1 (configuration not stated)	0%	-19%	18µM*	31%	8%
Cc1ccc(-c2cc(C(F)F)n3ncc(C(=O)N4CCc5ccccc5C4)c3n2)cc1	?	-2%	-12%	1%	18µM*
CN1CCN(c2ncnc3ccc(Br)cc23)CC1	-3%	-3%	9.2µM*	-10%	-5%
CCOP(=O)(OCC)c1nc(-c2cccc3ccccc23)oc1NCCc1ccc(OC)cc1	10µM*	-10%	?	15%[10 µM]	21µM*
CC1(C)[C@H](C(=O)O[C@H](C#N)c2cccc(Oc3ccccc3)c2)[C@@H]1C=C(Br)Br	nt	5%	nt	9%	nt
CSc1ccccc1NC(=O)CN(C)CC(=O)c1[nH]c(C)c(C(C)=O)c1C	?	nt	16µM*	nt	15%
Nc1c(C(=O)NCc2ccco2)c2nc3ccccc3nc2n1CCN1CCCCC1	-4%	-25%	?	?	-2%
CCN1C[C@]2(COC)CC[C@H](O)[C@@]34[C@@H]5C[C@H]6[C@@H](OC)[C@H]5[C@](O)(C[C@@H]6OC)[C@@](O)([C@@H](OC)[C@H]23)[C@@H]14	nt	6%[17 µM]	nt	-20%[16.9 µM]	nt
CC(=O)O[C@H]1C[C@H](O[C@H]2[C@@H](O)CC(O[C@H]3[C@@H](O)C[C@H](O[C@H]4CC[C@@]5(C)[C@H](CC[C@@H]6[C@@H]5CC[C@]5(C)[C@@H](C7=CC(=O)OC7)CC[C@]65O)C4)O[C@@H]3C)O[C@@H]2C)O[C@H](C)[C@H]1O[C@@H]1O[C@H](CO)[C@@H](O)[C@H](O)[C@H]1O (some centres not stated)	?	5%	nt	?	?
Nc1c(C(=O)NCC2CCCO2)c2nc3ccccc3nc2n1Cc1ccco1 (configuration not stated)	2.6µM*	?	23µM*	1%	13µM*
CCOCCSc1nc2c(c(-c3cccs3)c1C#N)CC/C2=C/c1cccs1	?	?	-16%	-43%	?
Oc1ccc(O)c2c1C1(Cl)C(Cl)=C(Cl)C2(Cl)C1(Cl)Cl	16µM*	nt	nt	nt	?
C=CCn1c(O)c(C(C)=NCCC(c2ccccc2)c2ccccc2)c(=O)[nH]c1=O	1%	5%	7.3µM*	43%	32%
CN1C(=O)C(=Cc2ccc(OCCN(C)c3ccccn3)cc2)C(=O)N(C)C1=O	0.41µM*	11%	1%	15%	-23%
Cc1cccc(-n2c(=S)[nH]c3ccccc3c2=O)n1	-1%	?	-16%	13µM*	-13%
COC(=O)C1=C(c2cc3ccccc3o2)C[C@@H]2CC[C@H]1N2C(=O)NC(C)C	15%	nt	nt	nt	10µM*
Nc1nc2c(s1)CCCCCCCCCC2	?	6%	?	11µM*	12%
CC(C)(C)OC(=O)N(CCc1ccccc1)Cc1ccc(OCc2cccc(NC(=O)c3ccccc3)c2)cc1	-5%	nt	nt	nt	?
O=c1c2ccccc2nc(-c2ccccc2)n1-c1ccccc1	3%	4%	-13%	-6%	-10%
CC1CCCC(=O)CCC/C=C/c2cc(O)cc(O)c2C(=O)O1 (configuration not stated)	nt	1%	nt	0%	nt
SMILES	MCF10A rereplic	VP16 counter	ELG1 repair inh	RORgamma inh	SW480 rereplic
COc1ccc(C(=O)OCC(=O)Nc2ccc([N+](=O)[O-])cc2OC)c(O)c1	0%	4%	-20%	?	18%
O=C(Nc1ccc(F)cc1)OC1CN2CCC1CC2 (configuration not stated)	8.2µM*	1%	?	-15%	11%
CC[C@@]1(C(=O)OC)N[C@H](CN(C)C(=O)Nc2ccc(OC)cc2)[C@@H]2C(=O)N(Cc3ccccc3)C(=O)[C@@H]21	-4%	nt	?	nt	-1%
O=C1C=C2C=CC3C[C@@]2(O1)C1CCCCN31 (some centres not stated)	21µM*	-21%	nt	?	?
O=C(CCCCCn1c(=S)[nH]c2ccccc2c1=O)N1CCC2(CC1)OCCO2	3%	?	?	10µM*	-15%
C=C(C)C(=O)OCC1CO1 (configuration not stated)	nt	-11%	nt	14%	nt
CC(=O)O[C@@]12CO[C@@H]1C[C@H](O)[C@@]1(C)C(=O)[C@H](O)C3=C(C)[C@@H](OC(=O)[C@H](O)[C@@H](NC(=O)c4ccccc4)c4ccccc4)C[C@@](O)([C@@H](OC(=O)c4ccccc4)C12)C3(C)C (some centres not stated)	?	?	?	?	2.6µM*
CC1CC2OC2/C=C\C=C/C(=O)Cc2c(Cl)c(O)cc(O)c2C(=O)O1 (configuration not stated)	nt	10µM*	nt	7.9µM*	nt
Cn1c(O)c(C2=NNC(c3ccc(Cl)cc3)C2)c(=O)n(C)c1=O (configuration not stated)	-9%	5µM*	?	7.1µM*	?
Cn1c(O)c(C2=NN(C(=O)CCl)C(c3ccccc3)C2)c(=O)n(C)c1=O (configuration not stated)	4%	18µM*	3%	?	-9%
C=CC(=O)OCC(CO)(COC(=O)C=C)COC(=O)C=C	nt	5.6µM*	nt	4.5µM*	nt
COc1ccc(C(=O)N2CCOCC2)cc1S(=O)(=O)N1CCC(C)CC1	-1%	-4%	11%	-15%	-1%
COc1ccc(CCNc2oc(-c3ccc(OC)c(OC)c3)nc2P(=O)(OC)OC)cc1OC	4%	?	-29%	19%	1%
C=CCN1C(=O)/C(=C/c2ccc(Br)s2)C(=O)NC1=S	?	?	11%	11%[1.91 µM]	-4%
CCOc1cc(C)cc2oc(=O)c3c(c12)CCCC3	2%	-1%	-11%	-2%	0%
C/C(=N\NC(=O)c1ccccc1Cl)c1c(O)n(C2CCCCC2)c(=O)[nH]c1=O	0%	11µM*	6%	7.1µM*	?
O=C(NN=Cc1ccc(N(CCCl)CCCl)cc1)c1cccc([N+](=O)[O-])c1	18%	nt	nt	nt	16%
c1cc2c(cc1C1OC[C@@H]3C(c4ccc5c(c4)OCO5)OCC13)OCO2 (some centres not stated)	nt	-8%	nt	44%	nt
C[C@H]1COC(=O)[C@H](Cc2ccc(F)cc2)CC/C=C/C[C@@H](CC(=O)N(CCO)Cc2ccccc2)C(=O)N1	?	nt	?	nt	-9%
CCN(CC)c1ccc(N=Cc2c(O)n(Cc3ccco3)c(=O)[nH]c2=O)cc1	26µM*	-5%	-2%	-12%	70%
CCOC(=O)Cn1c(-c2ccccc2)ccc(C#N)c1=O	-18%	-7%	-8%	-25%	?
